Screening data from PubChem.
TDP1 cell noCPT: qHTS for Inhibitors of human tyrosyl-DNA phosphodiesterase 1 (TDP1): qHTS in cells in absence of CPT | DT40 Tdp1-/- hTDP1 cells, no CPT, ATP luminescence, 48 h | Potency, µM (doses to about 46.2 µM), most hits filed as inhibitors | 15% of 420,000 active | AID 686978, 2013; further: nearly all actives have a fitted effect of over 55% in size
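Compound effects on proliferation are scored in DT40 Tdp1-/-;hTDP1 cells in the absence of CPT. ATP levels (CellTiter-Glo luminescence) are recorded after a ≥48 hr, 37 °C incubation.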
IL1B secr inh: inhibitors of inflammasome signaling (IL-1 beta secretion); THP-1 LPS/ATP IL-1B secretion, AlphaLISA, 16 h; active compounds read low; activity change, % at 57.5 µM; 4.7% of 360,000 active; AID 743279; in the data active means activity change below about -50%; inconclusive means mostly about -30% to -49%
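Secreted IL-1B measured by AlphaLISA bead assay after 16 h compound exposure of THP-1 cells; compounds (final up to 57.5 uM) added 1 h before LPS (250 ng/mL) and ATP (1.25 mM) stimulation; lower signal means less secretion.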
HT1080-NT tox: kills 2HG-producing HT-1080-NT fibrosarcoma cells | HT-1080-NT fibrosarcoma viability, CellTiter-Glo ATP luminescence, 48 h | 1.6% of 360,000 active | AID 686970 | Potency, µM (doses to about 46.1 µM), actives largely listed as cytotoxic;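 further: NT is the 2HG producing partner of a matched IDH1 knockdown line; nearly all actives have a fitted effect of over 55% in size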
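Viability by CellTiter-Glo luminescence after 48 h compound exposure at 37C of HT-1080-NT cells (750/well, RPMI, 5% FBS). % activity scaled between DMSO wells and medium-only wells, then curve-fitted and categorized by curve class.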
DT40 TDP1 CPT: growth inhibition of DT40 Tdp1-/-;hTDP1 cells with camptothecin (screen for TDP1 inhibitors); Potency, µM (highest dose often 46.2 µM), hits mostly inhibitors; 12% of 420,000 active; AID 686979; chicken DT40 Tdp1-/-;hTDP1 cells + 20 nM CPT, ATP luminescence, 48 h; further: nearly all actives have a fitted effect of over 55% in size
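Cell growth measured by CellTiter-Glo luminescence after a minimum 48 h, 37 C compound exposure with 20 nM CPT in Tdp1-knockout DT40 cells stably expressing hTDP1, seeded 400/well; qHTS titration format.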
HT1080 IDH1KD tx: HT-1080 IDH1 knockdown cell toxicity (counter line); HT-1080 IDH1 knockdown viability, ATP luminescence, 48 h; AID 686971; 2% of 360,000 active; Potency, µM (top dose mostly 46.1 µM), actives largely listed as cytotoxic
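Knockdown cells (IDH1KD HT-1080) received compounds 2 h after plating at 750 cells/well and were kept 48 h at 37 °C in 5% FBS RPMI. A CellTiter-Glo luminescence read gave % activity for curve fitting.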
A number is an active result; 0 = inactive; ? = inconclusive; - = no result shown. Most compounds without a hit are left out; they make up all but 19% or so of the library. Unless noted, the call rests on the fitted dose curve; in most records, active means well fitted curve in the direction sought with a large enough effect; inconclusive means small, poorly fitted or top-dose-only effect, or another doubt; inactive means no such curve, though single readings can be large; an effect the other way counts as inactive or inconclusive.

SMILES | TDP1 cell noCPT | IL1B secr inh | HT1080-NT tox | DT40 TDP1 CPT | HT1080 IDH1KD tx
CCOC(=O)Cc1ccc(NC(=O)N2CCC(CN3CCC(C)CC3)CC2)cc1 | 0 | - | - | 0 | -
CC1CN(C(=O)/C=C/c2ccc(SC(F)F)cc2)CC(C)O1 (stereo unspecified) | 13µM | 0 | 0 | ? | 0
Cc1nc2cc(NC(=O)CCS(=O)(=O)c3ccccc3)ccc2s1 | 0 | 0 | 0 | 0 | 0
Cc1nc(N)sc1-c1csc(Nc2ccccn2)n1 | ? | 0 | 0 | ? | 0
CCc1nc2ccc(C(=O)Nc3cccc(OC)c3)cn2c1N(CC)Cc1cccc(Br)c1 | ? | -57 | ? | 18µM | ?
COc1cccc(C(=O)Nc2ccc(S(=O)(=O)N(Cc3ccccc3)c3ccccc3)cc2)c1 | 5.8µM | - | - | ? | -
CC(=O)c1ccc(NC(=O)C2(c3ccccc3)CC2(Cl)Cl)cc1 (stereo unspecified) | ? | - | 0 | 0 | 0
C=CCOc1nc2c(c(=O)n(C)c(=O)n2C)n1Cc1c(Cl)cccc1Cl | 21µM | 0 | 0 | ? | 0
O=S1(=O)N=C(c2ccccc2)c2ccccc21 | 0 | 0 | 0 | 0 | 0
Cc1ccc(-c2nc(CS(=O)(=O)CC(=O)NCCCN(Cc3ccccc3)C(C)C)c(C)o2)cc1 | ? | 0 | 0 | ? | 0
CCc1ccc2nc(SCC(=O)Nc3ccccc3N3CCOCC3)c(C#N)cc2c1 | 4.1µM | 0 | 0 | 4.6µM | 0
CCOc1ccc(C2C(=O)N(C3CCCCC3)CC(=O)N2Cc2ccc(F)cc2)cc1OC (stereo unspecified) | 0 | - | - | ? | -
CC(=O)c1nnn(-c2ccc([N+](=O)[O-])cc2)c1C | 0 | 0 | 0 | 0 | 0
COc1ccc(/C=N\NC(=O)COc2ccccc2Cl)cc1Cn1nc(C)cc1C | 23µM | 0 | ? | ? | ?
O=C(Cc1ccccc1)N(Cc1cccnc1)c1nc2ccc(Cl)cc2s1 | 0 | - | - | ? | -
CC1(c2nnc(-c3ccccc3)o2)CC(c2ccc(Cl)cc2)=NO1 (stereo unspecified) | 0 | 0 | 0 | 0 | 0
Cc1ccc(C(=O)COC(=O)c2cnccn2)cc1 | 0 | 0 | 0 | 0 | 0
CN(CC(=O)Nc1cccc(S(=O)(=O)N2CCCC2)c1)CC(=O)Nc1ccc(F)c(F)c1F | ? | 0 | 0 | ? | 0
Cc1ccc2c(c1)[C@H]1[C@H](CO2)[C@H](c2ccccc2)[C@]2(C)C(=O)Nc3ccc(F)cc3C(=O)N12 | 21µM | -61 | ? | 21µM | 5.8µM
C=C(C)C(=O)Oc1ccc(N=Nc2ccc(C)cc2)ccc1=O | 2.9µM | ? | ? | 10µM | 23µM
CCOc1ccc(Oc2ccccc2NC(=O)C2=COCCO2)cc1 | ? | 0 | 0 | 16.4µM | 0
O=c1cc(O)c2ccccc2n1Cc1ccccc1Cl | 0 | 0 | 0 | 0 | 0
Cc1cccc(OCCCn2c(CCNC(=O)C(C)C)nc3ccccc32)c1 | 16µM | 0 | 0 | ? | 0
O=Cc1cc2ccccc2nc1SCc1ccc(Cl)cc1 | 1µM | 0 | 5.2µM | 1µM | 7.3µM
COc1cc(C(=O)NCCCNc2nc3cc(C)c(C)cc3cc2C#N)cc(OC)c1OC | 23µM | 0 | 0 | ? | 0
SMILES | TDP1 cell noCPT | IL1B secr inh | HT1080-NT tox | DT40 TDP1 CPT | HT1080 IDH1KD tx
Cc1nc(N/N=C/c2ccccc2)nc(N(C)c2ccccc2)c1[N+](=O)[O-] | 0 | 0 | 0 | 0 | 0
CC(=O)C1=C(C)NC(SCC(N)=O)=C(C#N)C1CC(C)C (stereo unspecified) | ? | 0 | 0 | 0 | 0
O=C(Cn1ccc2cc(S(=O)(=O)N3CCCC3)ccc21)NCCc1ccccc1 | 23µM | 0 | 0 | ? | 0
N#Cc1c(-c2ccccc2)nc(SCc2cccc(Cl)c2)[nH]c1=O | 0 | 0 | 0 | 0 | 0
N#Cc1ccc(C(=O)NCC2CCCCC2)cc1 | 0 | 0 | 0 | 0 | 0
COc1ccccc1CNC(=O)c1cc(-c2ccc(F)cc2OC)n[nH]1 | ? | -50.7 | 0 | 0 | 0
Cc1ccccc1C(=O)Nc1sc(C)c(C)c1C(=O)c1ccccc1 | ? | 0 | 0 | ? | 0
COc1ccc(CNC(=O)CN(C(=O)c2cc3sccc3n2C)C2CCCC2)cc1 | 13µM | ? | 0 | ? | 0
O=C(O)CCC(=O)C(=O)O | 0 | - | - | 0 | -
Cc1ccc2c(c1)[C@H]1[C@H](CO2)[C@H](c2ccccc2)[C@]2(C)C(=O)Nc3cc(Cl)ccc3C(=O)N12 | 21µM | 0 | ? | ? | ?
Cc1cc(C(C)(C)C)cc(C)c1CCNC(=O)c1c(C)noc1C | 26µM | 0 | ? | 29µM | ?
O=c1cc(CN2CCN(S(=O)(=O)c3ccc4ccccc4c3)CC2)nc2sccn12 | 0 | 0 | 0 | 0 | 0
O=S(=O)(Cc1cc(NCc2ccccc2)nc(-c2ccccn2)n1)c1ccccc1 | 4.6µM | 0 | 0 | 4.6µM | 0
O=C(Nc1ccc(N=Nc2ccccc2)cc1)c1ccccc1Cl | 0 | -67 | 0 | ? | 0
CNS(=O)(=O)c1cnccc1N1CCN(c2cccc(Cl)c2)CC1 | ? | 0 | 0 | 0 | 0
O=C1c2cccc(NCCNCCO)c2C(=O)c2cccc(NCCNCCO)c21 | 0.73µM | -117 | ? | 0.37µM | 8.2µM
COc1ccc(O)c(C2Nc3ccccc3-n3c(-c4ccccc4)c4c(=O)n(C)c(=O)n(C)c4c32)c1 (stereo unspecified) | 18µM | - | - | 9.2µM | -
COc1cc(OC)c(OC)cc1/C=C1/Cc2ccccc2C1=O | 0 | 0 | 0 | 0 | 0
O=Cc1cc2ccccc2nc1SCc1ccc(Cl)c(Cl)c1 | 0.92µM | 0 | 4.1µM | 1µM | 5.8µM
COc1ccc(-c2cn3c(C)c(C(=O)Nc4cccc(C)n4)sc3n2)cc1 | 23µM | 0 | 0 | ? | 0
CC1=C(C(=O)N(C(C)C)C(C)C)CC(CC(=O)NCCCCc2ccccc2)C(=O)N1Cc1ccc(C(C)(C)C)cc1 (stereo unspecified) | 21µM | 0 | ? | 23µM | ?
CN1C2=CC=CC=CC2=[N+](C)C12C=CC(=[N+]([O-])[O-])C=C2[N+](=O)[O-] (stereo unspecified) | ? | 0 | 0 | ? | 0
O=S(=O)(Nc1ccc(-c2ccc(N3CCCCC3)nn2)cc1)c1ccc(OC(F)(F)F)cc1 | 16µM | - | - | ? | -
Cc1cc(=O)[nH]c(NN=Cc2c(Cl)cccc2Cl)n1 | 0 | 0 | 0 | 0 | 0
